From PubChem
Rows were chosen to be rich in hits. Some 2.4% of all compounds tested hit in one or more screens of this group.
Mcl1 Bid PPI: disrupts binding of human Mcl-1 to Bid peptide; hit rate 0.97% among 220,000; inhibition, % at 21.7 µM; TR-FRET Mcl-1/Bid-Dy647 peptide binding, 1536-well;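 active = compounds that cut the binding signal by more than half at the single screening dose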;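 also: His-tagged Mcl-1 with europium anti-His antibody binding Bid BH3 peptide; 0% = Mcl-1 plus peptide wells and 100% = peptide-only wells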
Target sequence (Q07820 whole entry, looked up): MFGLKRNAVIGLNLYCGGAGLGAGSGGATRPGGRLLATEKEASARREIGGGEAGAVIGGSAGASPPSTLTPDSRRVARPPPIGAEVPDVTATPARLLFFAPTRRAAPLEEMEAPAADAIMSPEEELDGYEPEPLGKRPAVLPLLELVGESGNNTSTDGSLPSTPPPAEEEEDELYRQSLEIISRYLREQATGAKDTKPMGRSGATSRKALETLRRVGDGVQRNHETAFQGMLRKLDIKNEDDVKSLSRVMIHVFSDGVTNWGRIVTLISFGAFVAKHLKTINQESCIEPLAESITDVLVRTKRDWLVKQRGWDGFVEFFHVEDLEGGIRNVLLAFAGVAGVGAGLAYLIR
zVAD death inh: blocks zVAD induced death of L929 cells | L929 zVAD necroptosis rescue, ATP luminescence, 24 h; with zVAD 60 µM | hit rate 0.38% among 220,000 | viability rescue, % at 10 µM | AID 1377;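 active = activation, scaled between plate controls, above about 75%, limit read from the data; inactive = activation under that limit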;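 also: 0% = zVAD with DMSO and 100% = DMSO alone without zVAD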
Mcl1-Noxa inh: Mcl-1/Noxa interaction inhibition; Q07820; TR-FRET Mcl-1/Noxa peptide binding, 2 h; inhibition, % at 21.7 µM; hit rate 1.5% among 220,000; AID 1022;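 active = compounds that cut the protein-peptide binding signal by more than 50% relative to plate controls in a single-dose test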;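 also: His-tagged Mcl-1 with rhodamine Noxa BH3 peptide and terbium anti-His antibody; 0% = Mcl-1 plus Noxa peptide wells and 100% = peptide-only wells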
MCL1 BIM primary: inhibitors of human MCL1 binding to BIM-BH3 peptide; Q07820; GST-MCL1 / FITC-Bim-BH3 fluorescence polarization; inhibition, % at 10.9 µM; hit rate 0.68% among 320,000; AID 2057;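 active = inhibition above the mean inhibition of all tested compounds plus 3 SD, set per campaign, cut at about 40% in these data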;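 also: 0% = DMSO wells and 100% = unlabeled Bim-BH3 peptide control; higher means more loss of mP so more displacement of Bim peptide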
Mcl-1 Bim block: disrupts Bim peptide binding to human Mcl-1. Bead-based flow cytometry, Bim peptide-Mcl-1 binding. inhibition, % at 10 µM. Q07820. AID 1009. hit rate 0.1% among 190,000; in the data active = inhibition above about 40%;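 also: 0% = no compound tracer wells and 100% = peptide blocker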
TNF death inh: blocks TNF-alpha induced death of Jurkat FADD-/- cells | Jurkat FADD-/- TNF necroptosis rescue, ATP luminescence, 24 h; 0 = TNF only, 100 = no-TNF cells | activation (protection from cell death), % at 10 µM | hit rate 0.068% among 220,000 | AID 463075;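 active = activation, meaning protection from cell death, of at least 50% relative to plate controls; inactive = activation below 50%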;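 also: necroptosis triggered by 40 ng/mL TNF-alpha added together with compound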
* marks the source's active call; other numbers are inactive results; x = no result given.

SMILES	Mcl1 Bid PPI	zVAD death inh	Mcl1-Noxa inh	MCL1 BIM primary	Mcl-1 Bim block	TNF death inh
CC(C)NC(=S)N/N=C/c1ccc2c(c1)OCCO2	-50.7	1.3	15.2	11.5	-13.0	0.5
O=C(c1cccc(Cl)c1)N1CCN(Cc2ccccc2F)CC1	69.3*	-0.1	28.7	0.5	-2.0	-0.7
O=C1c2ccccc2C(=O)N1/N=C/c1ccc(O)c(O)c1O	-92.9	-0.5	100.0*	x	x	-5.6
O=C(CCC(=O)c1cccs1)Nc1ccc(N2CCCCC2)cc1	-51.1	2.8	57.1*	4.0	-1.0	3.2
O=C(Cn1c(-c2ccccc2)noc1=O)N1CCC(Cc2ccccc2)CC1	10.4	-0.5	14.9	2.5	40.0*	0.0
COc1cc(C(=O)N/N=C\c2ccccc2)c([N+](=O)[O-])c(OC)c1OC	95.5*	0.1	4.6	15.2	0.0	-1.9
COc1ccc(C(=O)N=c2c(C#N)cc3c(=O)n4cccc(C)c4nc3n2Cc2ccco2)cc1	19.6	-0.2	76.5*	x	-3.0	-6.1
COc1c(Cl)cc(C(=O)NN)cc1Cl	-23.8	0.2	6.7	-1.1	-2.0	-0.4
O=C(Cc1ccccc1)Nc1ccc(N2CCCCC2)cc1	-25.6	7.1	60.7*	16.9	0.0	1.2
COC(=O)CSc1nc(-c2ccc(C)cc2)c2c(c1C#N)CCCC2	61.5*	0.0	-17.2	-2.7	-6.0	4.4
CSc1ccccc1NC(=O)CN(C)CC(=O)Nc1ccc(N2CCOCC2)cc1	-23.2	-0.7	3.4	4.9	48.0*	0.1
O=C(c1ccc(Cl)cc1)C1C2C(=O)N(c3ccccc3)C(=O)C2C2CCCN21 (stereo not given)	-80.5	0.1	6.8	x	1.0	-4.8
CN=C1S/C(=C\c2ccc(O)c(OC)c2)C(=O)N1C	x	x	x	-16.0	x	x
CN(C)c1ccc(Nc2nc(-c3cccnc3)cs2)cc1	-20.7	7.6	60.2*	4.3	0.0	-0.8
COc1ccc(NC(=S)NN2C(C)CCCC2C)cc1 (stereo not given)	41.9	1.5	52.4*	39.2	-9.0	3.6
COC(=O)c1c(C)[nH]c(C)c1C(C)=O	71.2*	-0.7	4.9	-2.4	x	-1.3
CSCCC(NC(=O)/C(=C/c1ccco1)NC(=O)c1ccco1)C(=O)O (stereo not given)	x	x	x	7.5	x	x
Cc1ccc(NC(=O)c2cc(N3C(=O)C=CC3=O)ccc2N2CCOCC2)cc1	-24.3	-2.8	54.6*	x	0.0	-2.6
Cc1cc(=O)[nH]c(SCC(=O)c2ccc(F)c(C)c2)n1	x	x	x	12.9	x	x
Cc1ccc(C2C(/C=C3/SC(=S)NC3=O)=C(c3cccs3)Oc3ccccc32)cc1 (stereo not given)	1.5	0.8	90.4*	-21.9	4.0	-1.0
Cc1cccc(C(=O)OCCN2CCOCC2)c1	x	x	x	4.4	x	x
C#CCOc1ccc(C2C(C#N)=C(N)Oc3cc(O)ccc32)cc1 (stereo not given)	x	x	x	-22.7	x	x
CCOC(=O)Nc1nnc(-c2cccc(OC)c2)s1	16.4	0.0	10.6	5.7	0.0	-1.4
O=C(COc1ccc2c(c1)oc(=O)c1ccccc12)NC(Cc1ccc(Cl)cc1)C(=O)O (stereo not given)	x	x	x	0.3	x	x
CCc1ccc(CNC(=O)CCC(=O)n2ncc3cc(C)ccc32)cc1	x	x	x	12.0	x	x
SMILES	Mcl1 Bid PPI	zVAD death inh	Mcl1-Noxa inh	MCL1 BIM primary	Mcl-1 Bim block	TNF death inh
O=C1C(C2=NC(C(=O)O)C3C(=O)N(c4ccc(Cl)cc4)C(=O)C23)=C(O)c2ccccc21 (stereo not given)	-21.3	3.6	63.2*	-0.5	-1.0	-0.9
Cc1cc(C)cc(NC(=O)Oc2ccccc2N2CCCCC2)c1	-39.5	0.8	50.7*	-2.3	x	-0.7
CCn1c(=O)c(C(C)=O)c(O)c2ccccc21	-9.4	-0.3	19.3	0.7	0.0	-0.9
Cc1ccc2oc(-c3ccc(C)c(NC(=O)Cc4cccs4)c3)nc2c1	25.1	0.3	12.2	-3.1	-1.0	-1.9
C=C(C)C(=O)Nc1ccc2c(c1)OCCOCCOCCO2	-33.9	0.6	52.5*	-3.2	x	0.5
Cc1ccc(OCCN2CCN(CC(O)Cn3c4ccccc4c4ccccc43)CC2)cc1 (stereo not given)	65.7*	0.0	-7.0	2.8	-1.0	6.3
CN(C)c1ccc(Sc2nnc(NC(=O)Nc3ccc(Cl)cc3Cl)s2)cc1	18.2	0.5	89.0*	3.7	-6.0	1.5
COCc1[nH]c(=S)[nH]c(=O)c1C	-145.0	0.6	24.7	12.1	x	1.3
Cn1ncc(Cl)c1C(=O)Nc1cccc(Cl)c1	3.9	0.0	52.1*	20.7	-1.0	-1.4
CCN(CC)S(=O)(=O)c1cccc(NC(=O)COC(=O)C2CC3C=CC2C3)c1 (stereo not given)	-23.1	1.7	2.7	4.5	-2.0	-0.6
COCCN(C(=O)c1oc2ccccc2c1COC)c1c(N)n(CC(C)C)c(=O)[nH]c1=O	x	x	x	-10.4	x	x
O=C(NCc1cccc(Cl)c1)c1cnccn1	-10.1	0.3	22.8	45.8*	-3.0	-1.5
CCCCN(C)CCCNC(=O)c1cn(CC)c2ccc(S(=O)(=O)N3CCc4ccccc4C3)cc2c1=O	10.3	-0.2	52.7*	4.1	0.0	-13.6
CC(=O)C1=C(c2ccccc2)NC(=S)NC1c1ccc(O)c(O)c1 (stereo not given)	-20.3	8.2	52.2*	21.9	-8.0	-0.6
Nc1ccc(C(=O)OCC(=O)Nc2ccc3c(c2)OCO3)cc1[N+](=O)[O-]	-33.2	0.4	51.9*	-3.5	0.0	0.8
Cn1nnnc1NCc1ccccc1F	x	x	x	3.2	x	x
CCOC(=O)C1CCN(C(=O)CCNS(=O)(=O)c2cc(Br)cnc2N)CC1	x	x	x	-1.5	x	x
CC(=O)C1=C(C)OC(N)=C(C#N)C1c1ccncc1 (stereo not given)	-47.1	0.2	-3.7	41.5*	0.0	-3.3
COc1ccc(C(CC(=O)N2CCOCC2)c2c(OC)cc(OC)c3c(-c4ccccc4)cc(=O)oc23)cc1 (stereo not given)	-18.3	-0.2	53.9*	21.0	x	-0.6
Cc1ccc(S(=O)(=O)Oc2ccc(/C=N/NC(=O)c3cccnc3)cc2)cc1	-6.3	4.6	-0.8	2.9	-2.0	1.3
CCC(CC)=N/N=C/c1c(O)n(CC)c2cc(C3=NNC(=O)CC3)ccc12	65.7*	-0.3	48.8	4.7	9.0	-5.9
COc1ccc2oc(-c3ccc(C)c(NC(=O)CSc4ccc(Cl)cc4)c3)nc2c1	53.7*	0.1	35.5	2.5	-2.0	-1.2
COc1ccc(S(=O)(=O)N2CCC(C(=O)NCCC(=O)Nc3cccc(Cl)c3)CC2)cc1	x	x	x	-0.8	x	x
COC(=O)c1ccc(COc2ccc(/C=N/Nc3nc(C)cc(=O)[nH]3)cc2)cc1	15.1	2.0	54.8*	0.1	x	1.2
Cc1csc2c(N3CCN(C(=S)Nc4ccc(F)cc4F)CC3)ncnc12	-62.6	-0.1	-6.9	2.8	x	-6.1
